Assay outcomes (PubChem BioAssay)
HGIII-sPLA2 inh = Blocks human group III sPLA2 activity; Q9NZ20; QFRET BODIPY PC-A2 liposome hydrolysis, fluorescence; inhibition, % at 12.2 µM; 370,000 compounds, 0.56% hits; AID 743126;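 active = inhibition above mean plus 3 SD of compounds lying within the high and low control bounds, cut at about 19% in these data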;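 note: 0% = median of test compound wells and 100% = no enzyme DMSO wells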
Target sequence (Q9NZ20 whole entry, looked up): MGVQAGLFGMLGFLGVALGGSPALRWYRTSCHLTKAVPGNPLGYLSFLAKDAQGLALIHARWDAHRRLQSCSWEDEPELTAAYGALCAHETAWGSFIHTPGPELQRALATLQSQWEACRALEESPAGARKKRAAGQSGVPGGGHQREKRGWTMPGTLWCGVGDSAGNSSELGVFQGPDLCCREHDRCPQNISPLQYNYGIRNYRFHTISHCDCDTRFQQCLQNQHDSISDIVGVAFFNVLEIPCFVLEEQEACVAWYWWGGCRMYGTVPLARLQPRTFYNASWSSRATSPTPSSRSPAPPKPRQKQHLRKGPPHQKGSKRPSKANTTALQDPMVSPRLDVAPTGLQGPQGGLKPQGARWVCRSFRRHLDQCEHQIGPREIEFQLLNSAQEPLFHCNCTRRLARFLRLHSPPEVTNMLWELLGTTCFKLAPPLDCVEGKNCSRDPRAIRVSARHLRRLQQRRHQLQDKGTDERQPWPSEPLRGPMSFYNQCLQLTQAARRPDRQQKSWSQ
bovine MsrA act = activates bovine MsrA enzyme; activation, % at 10.6 µM; 360,000 compounds, 0.3% hits; AID 602163; purified bovine MsrA, absorbance read-out; in the data active = activation above about 7.5%;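 note: 0% = vehicle and 100% = reference activator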
rCAG RNA binder = binds r(CAG) RNA repeats | 370,000 compounds, 1.3% hits | r(CAG) RNA repeat, TO-PRO-1 dye displacement fluorescence | inhibition, % at 3 µM;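 active = inhibition above the plate cutoff, the mean of all test compounds on that plate plus 3 SD, cut at about 35% in these data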;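 note: 0% = DMSO alone and 100% = 100 µM mitoxantrone as full dye displacement; higher means more dye released from RNA so lower well fluorescence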
MsrA inhibitor = inhibits bovine methionine sulfoxide reductase A. purified bovine MsrA, absorbance read-out. inhibition, % at 15.5 µM. AID 651718. 360,000 compounds, 0.75% hits; in the data active = inhibition above about 4.5%;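 note: 0% = vehicle wells with enzyme and 100% = reference inhibitor wells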
hGIII sPLA2 conf = human GIII-sPLA2 inhibition, confirmation | 2,000 compounds, 34% hits | inhibition, % at 12.2 µM | recombinant hGIII-sPLA2, BODIPY PC-A2 QFRET fluorescence | shares compounds with HGIII-sPLA2 inh;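 active = mean inhibition across triplicates above the hit cutoff set in the earlier primary screen, cut at about 19% in these data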;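 note: 0% = enzyme with DMSO and 100% = DMSO wells lacking enzyme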
535nm interf = 535nm fluorescence interference, HGIII-sPLA2 counter-screen. shares compounds with HGIII-sPLA2 inh. 2,000 compounds, 8.5% hits. BODIPY FL product fluorescence interference, QFRET. inhibition, % at 12.2 µM;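 active = average inhibition above the solvent-only control mean plus 3 SD, cut at about 6% in these data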;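 note: 0% = DMSO with substrate plus product and 100% = DMSO with substrate alone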
535nm interf DR = counter-screen for HGIII-sPLA2 inhibitors: 535nm fluorescence interference, dose response; shares compounds with HGIII-sPLA2 inh; BODIPY FL product fluorescence interference, cell-free; IC50, µM; 240 tested, under 10 active;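 active = IC50 at or below 10 µM; inactive = IC50 above 10 µM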
* = called active by the depositor; x = no result given; ! = a repeat was not active. In the library only some 2.8% were active in any assay of this set; here they are far more common.

SMILES | HGIII-sPLA2 inh | bovine MsrA act | rCAG RNA binder | MsrA inhibitor | hGIII sPLA2 conf | 535nm interf | others
COc1ccccc1/C=N/NC(=O)C(=O)Nc1ccccc1OC(F)(F)C(F)F | 11 | -3 | -7 | 2 | x | x
Cc1ccc(C2CCN(C(=S)NC(C)C)C2)cc1 (stereo not drawn) | 23* | 1 | -5 | 1 | 18 | -7
O=C(NC(=S)NNC(=O)c1ccccc1O)c1cccc([N+](=O)[O-])c1 | 41* | 1 | 0 | 1 | 27* | 5
Cc1ccc(C(=O)Nc2nc3ccc(S(C)(=O)=O)cc3s2)o1 | -4 | 0 | 2 | 4 | x | x
CCN(CC)C(=O)COc1ccc2c(-c3ccccc3)cc(=O)oc2c1 | -1 | -6 | -7 | 2 | x | x
COc1ccc(N=Nc2cc(C)ccc2O)cc1 | 11 | -6 | 3 | 1 | x | x
COc1ccc(NC(=O)c2cnn(-c3ccccc3)c2C)cc1 | 6 | -2 | 0 | 0 | x | x
COc1ccc(-c2ccc(C(=O)Nc3cccc(N(C)C)c3)c3occc23)c(C)c1 | 20* | -4 | 10 | 2 | 16 | 7.7*
CCc1c(C)nc2c(-c3ccccc3)c[nH]n2c1=O | 24* | -3 | 5 | 1 | 33* | 5 | 535nm interf DR=>122
CC(C)N1CCCCC(NC(=O)c2ccccc2)C1=O (stereo not drawn) | 22* | x | 1 | x | 0 | -5
O=C(N/C=C/c1ccco1)OCc1ccccc1 | 9 | -4 | 33 | 2 | x | x
O=C(CCNC(=O)c1ccccc1Cl)Nc1cc(C(F)(F)F)ccc1Cl | 21* | -5 | -5 | 1 | 2 | -11
CCOc1ccc(NC(=O)Nc2cc(-c3ccccc3)sc2C(=O)OC)cc1 | 1 | -7 | 3 | 0 | x | x
Nn1c(SCC(=O)N2CCOCC2)nnc1-c1ccc(Cl)cc1Cl | 9 | -2 | 1 | 1 | x | x
O=C(NC(=S)NNC(=O)c1ccco1)c1ccc(F)cc1 | 16 | 3 | 0 | 3 | x | x
CN1c2ccsc2C(O)=C(C(=S)Nc2ccccc2)S1(=O)=O | -5 | -10 | 21 | 4 | x | x
CC1=C(C(=O)OC(C)(C)C)C(c2ccc3ccccc3c2)NC(=O)N1C (stereo not drawn) | -1 | 2 | -2 | 0 | x | x
O=C(Nc1nc(-c2ccccn2)cs1)c1cc2ccccc2o1 | 31* | -3 | 10 | 2 | 19* | -4
CCOc1ccc(NC(=S)NN2C(C)CCCC2C)cc1 (stereo not drawn) | 22* | 5 | -6 | 1 | 11 | -3
COc1ccc(-c2[nH]c(-c3ccc(C(=O)O)cc3)nc2-c2ccccc2)cc1 | -14 | -2 | 25 | 2 | x | x
O=C(NC(=S)N1CCN(c2ccc(C(F)(F)F)cc2[N+](=O)[O-])CC1)c1cccs1 | 31* | -2 | 11 | 0 | 47* | 9.5*
CCOc1ccc(C2C(C#N)=C(N)SC(N)=C2C#N)cc1OCC | -6 | -1 | 20 | 0 | x | x
Nc1ccc(NS(=O)(=O)c2ccccc2)cc1 | 4 | -2 | 3 | 1 | x | x
Cc1nn(CC(C)C)c2sc(C(=O)NC3CC(C)(C)NC(C)(C)C3)cc12 | 13 | -2 | 4 | 2 | x | x
O=C(O)CCN1C(=O)c2ccccc2Sc2ncccc21 | 23* | -6 | 0 | 0 | 0 | -2
SMILES | HGIII-sPLA2 inh | bovine MsrA act | rCAG RNA binder | MsrA inhibitor | hGIII sPLA2 conf | 535nm interf | others
CC1=C(C(=O)N(C(C)C)C(C)C)CC(CC(=O)NCc2cccc3ccccc23)C(=O)N1CCCN1CCCC1=O (stereo not drawn) | 2 | -9 | 0 | 0 | x | x
COc1ccc(S(=O)(=O)N2CCN(Cc3cc(OC)c(OC)cc3OC)CC2)cc1 | 13 | -3 | -4 | 1 | x | x
O=C(COC(=O)c1ccccc1O)NC12CC3CC(CC(C3)C1)C2 | -14 | -3 | 2 | -1 | x | x
Cc1ccc(/C=N/n2c(-c3ccco3)n[nH]c2=S)cc1 | 22* | 2 | 8 | 2 | 12 | -1
COCCNC(=O)c1cccc(OC2CCN(C(C)COc3ccccc3)CC2)c1 (stereo not drawn) | 14 | 0 | -5 | 0 | x | x
COc1cc(Sc2ccc(C)cc2)c(OC)cc1N | 22* | -1 | 3 | 1 | 38* | 9.1*
COc1ccc(-c2cc(=Nc3c(C)n(C)n(-c4ccccc4)c3=O)c3ccccc3o2)cc1 | -5 | -5 | -8 | 1 | x | x
COC(=O)c1ccc(C(=O)Nc2ccc3c(c2)C(=O)NC3=O)cc1 | 23* | -6 | 9 | 0 | 0 | 6.8*
O=C(Nc1cccc(C(=O)O)c1)/C(=C\c1ccco1)NC(=O)c1ccc(Br)o1 | -5 | -3 | 14 | 3 | x | x
Cc1ccc(/C(N)=N/OC(=O)CCc2ccccc2)cc1 | 20* | -3 | -5 | 0 | -4 | -6
CNC(=S)/N=C(\Nc1ccc(C)cc1)c1ccccc1 | 21* | -2 | 3 | 1 | 19 | -7
COc1cc(Cl)ccc1OCc1cc(C(=O)NC(C)Cc2cnccn2)no1 (stereo not drawn) | 8 | -3 | -7 | 0 | x | x
COc1ccccc1NC(=O)/C(=C/c1cccc([N+](=O)[O-])c1)c1ccccc1 | 17 | -9 | 3 | 1 | x | x
CC1=C(C(=O)Nc2ccccc2C)C(c2ccc(C)o2)NC(=S)N1 (stereo not drawn) | 20* | -3 | 5 | 1 | 22* | -4
O=C(NCc1ccc(F)cc1)c1ccc(CS(=O)(=O)Cc2ccccc2F)o1 | -5 | 0 | 9 | 1 | x | x
Cc1cc2oc(=O)cc(-c3ccccc3)c2c(C)c1-c1ccc(F)c(Cl)c1 | 2 | 1 | 5 | 0 | x | x
CC1=C(C(=O)N(C)C)CC(CC(=O)NCc2cccc3ccccc23)C(=O)N1CCCN1CCCC1=O (stereo not drawn) | 21* | -10 | 2 | 0 | -3 | -7
O=C(NNC(=O)c1cc2ccccc2cc1O)Nc1ccc(Br)cc1 | 31* | -5 | 28 | 1 | 31* | 6.2*
CCCCCCCCNC(=S)NCCN1CCCCC1 | 23* | -10 | -2 | -3 | 21* | -16
COc1ccc2cc(C(=O)N/N=C/c3sc4ccccc4c3O)ccc2c1 | 21* | -5 | 33 | 2 | -28 | -33
O=C(COc1ccc(S(=O)(=O)N2CCOCC2)cc1)Nc1ccccc1F | 1 | -2 | -5 | 0 | x | x
O=C(CSc1nnc(NCc2ccccc2)s1)N1CCOCC1 | 27* | -10 | -2 | 0 | -2 | -5
Cc1c(Br)c(-c2n[nH]c(=S)n2Cc2ccco2)nn1C | 10 | -1 | 5 | 1 | x | x
CCOc1ccc(NC(=O)CN(C)C(=O)c2cc([N+](=O)[O-])ccc2Sc2ccccc2)cc1OCC | -8 | -2 | 3 | 0 | x | x
CC(=O)Nc1ccc(C(=S)NCC2(N(C)C)CCCCC2)cc1 | 0 | -2 | -1 | 0 | x | x
